In all, about 16,000 sequences were measured (“rpm ratio (pull-down/input)”: median about 0.94, highest 2% from about 1.7 on). What follows is part of a selection rich in the highest values, with near analogues and random picks from the rest.
target: T1, MBP-FoxP1dN (Mus musculus, UniProt P58462 326-579); experiment: PD-seq (MBP pull-down with sequencing); 20 mM Tris-HCl pH 7.5, 100 mM NaCl, 1.5 mM MgCl2, 0.4 uM protein, 0.1 uM dsDNA library, 30 min, room temperature, amylose pull-down; high values mean tight binding; conditions: protein: recombinant; tags: His6-MBP; chain copies: 2; dsDNA, one strand shown
T1 sequence: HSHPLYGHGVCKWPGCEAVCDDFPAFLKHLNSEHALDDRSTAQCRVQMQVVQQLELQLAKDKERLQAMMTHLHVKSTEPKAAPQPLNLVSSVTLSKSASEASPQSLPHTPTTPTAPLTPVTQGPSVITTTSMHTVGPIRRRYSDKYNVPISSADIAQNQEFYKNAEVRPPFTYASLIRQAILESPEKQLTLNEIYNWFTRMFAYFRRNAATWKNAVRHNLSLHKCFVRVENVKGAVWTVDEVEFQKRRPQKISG
Summary of the method: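 A degenerate double-stranded DNA library, filled in with Klenow, was added at 0.1 µM to 0.4 µM His6-MBP-tagged mouse FoxP3 or FoxP1 fragment lacking the N-terminus, expressed in E. coli. Incubation lasted 30 min at room temperature in Tris pH 7.5 buffer with NaCl and MgCl2, after which complexes were collected on amylose resin, washed three times, digested with proteinase K to free the DNA, barcoded by PCR and sequenced by Illumina. Binding is the pooled-replicate reads-per-million enrichment of pull-down over input.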

Question: With “GATGATTGTTCTCCCAGCTGATGAATTGACAGGATCGAGTAAACAAATTTTCCTAATCTTTCTGTTCAAGCGCCATCTAC” as the sequence, how does the binding signal read?
Answer: 1.1 RPM ratio (pull-down/input)

Question: With “GATGATTGTTCTCCCAGCTGATGAATTCAGATTATCGAGTAAACAAATTTTCCTAATCTTTCTGTTCAAGCGCCATCTAC” as the sequence, how does the binding signal read?
Answer: 0.977 RPM ratio (pull-down/input)

Question: For “GATGATTGTTCTCCCAGCTGATGAATTAAATCACTCGAGTAAACAAATTTTCCTAATCTTTCTGTTCAAGCGCCATCTAC”, which binding signal is on record?
Answer: 1.09 RPM ratio (pull-down/input)

Question: With “GATGATTGTTCTCCCAGCTGATGAATTGCAACCATCGAGTAAACAAATTTTCCTAATCTTTCTGTTCAAGCGCCATCTAC” as the sequence, how does the binding signal read?
Answer: 1.45 RPM ratio (pull-down/input)

Question: For “GATGATTGTTCTCCCAGCTGATGAATTGAAAACATCGAGTAAACAAATTTTCCTAATCTTTCTGTTCAAGCGCCATCTAC”, which binding signal is on record?
Answer: 1.8 RPM ratio (pull-down/input)

Question: Which binding signal does the source give for “GATGATTGTTCTCCCAGCTGATGAATTTCAACATTCGAGTAAACAAATTTTCCTAATCTTTCTGTTCAAGCGCCATCTAC” here?
Answer: 0.964 RPM ratio (pull-down/input)

Question: How did the binding signal turn out when “GATGATTGTTCTCCCAGCTGATGAATTTCACTAGTCGAGTAAACAAATTTTCCTAATCTTTCTGTTCAAGCGCCATCTAC” was run?
Answer: 0.76 RPM ratio (pull-down/input)

Question: With “GATGATTGTTCTCCCAGCTGATGAATTAACTACCTCGAGTAAACAAATTTTCCTAATCTTTCTGTTCAAGCGCCATCTAC” as the sequence, how does the binding signal read?
Answer: 0.879 RPM ratio (pull-down/input)

Question: Which binding signal does the source give for “GATGATTGTTCTCCCAGCTGATGAATTAATGTTGTCGAGTAAACAAATTTTCCTAATCTTTCTGTTCAAGCGCCATCTAC” here?
Answer: 2.64 RPM ratio (pull-down/input)

Question: For “GATGATTGTTCTCCCAGCTGATGAATTTCCTATATCGAGTAAACAAATTTTCCTAATCTTTCTGTTCAAGCGCCATCTAC”, which binding signal is on record?
Answer: 0.903 RPM ratio (pull-down/input)

Question: With “GATGATTGTTCTCCCAGCTGATGAATTAGTTATATCGAGTAAACAAATTTTCCTAATCTTTCTGTTCAAGCGCCATCTAC” as the sequence, how does the binding signal read?
Answer: 1.07 RPM ratio (pull-down/input)

Question: With “GATGATTGTTCTCCCAGCTGATGAATTAAAGAGTTCGAGTAAACAAATTTTCCTAATCTTTCTGTTCAAGCGCCATCTAC” as the sequence, how does the binding signal read?
Answer: 0.941 RPM ratio (pull-down/input)

Question: With “GATGATTGTTCTCCCAGCTGATGAATTTTTTGACTCGAGTAAACAAATTTTCCTAATCTTTCTGTTCAAGCGCCATCTAC” as the sequence, how does the binding signal read?
Answer: 0.935 RPM ratio (pull-down/input)

Question: Which binding signal does the source give for “GATGATTGTTCTCCCAGCTGATGAATTGTTTTCCTCGAGTAAACAAATTTTCCTAATCTTTCTGTTCAAGCGCCATCTAC” here?
Answer: 2.36 RPM ratio (pull-down/input)

Question: Which binding signal does the source give for “GATGATTGTTCTCCCAGCTGATGAATTCGCTTGCTCGAGTAAACAAATTTTCCTAATCTTTCTGTTCAAGCGCCATCTAC” here?
Answer: 0.817 RPM ratio (pull-down/input)

Question: For “GATGATTGTTCTCCCAGCTGATGAATTCTCATATTCGAGTAAACAAATTTTCCTAATCTTTCTGTTCAAGCGCCATCTAC”, which binding signal is on record?
Answer: 0.94 RPM ratio (pull-down/input)

Question: For “GATGATTGTTCTCCCAGCTGATGAATTATAGACATCGAGTAAACAAATTTTCCTAATCTTTCTGTTCAAGCGCCATCTAC”, which binding signal is on record?
Answer: 1.21 RPM ratio (pull-down/input)

Question: For “GATGATTGTTCTCCCAGCTGATGAATTGTATATTTCGAGTAAACAAATTTTCCTAATCTTTCTGTTCAAGCGCCATCTAC”, which binding signal is on record?
Answer: 1.52 RPM ratio (pull-down/input)

Question: How did the binding signal turn out when “GATGATTGTTCTCCCAGCTGATGAATTTCGCCAGTCGAGTAAACAAATTTTCCTAATCTTTCTGTTCAAGCGCCATCTAC” was run?
Answer: 0.805 RPM ratio (pull-down/input)

Question: How did the binding signal turn out when “GATGATTGTTCTCCCAGCTGATGAATTTACGTCATCGAGTAAACAAATTTTCCTAATCTTTCTGTTCAAGCGCCATCTAC” was run?
Answer: 1.45 RPM ratio (pull-down/input)

Question: Which binding signal does the source give for “GATGATTGTTCTCCCAGCTGATGAATTCAGACGTTCGAGTAAACAAATTTTCCTAATCTTTCTGTTCAAGCGCCATCTAC” here?
Answer: 0.787 RPM ratio (pull-down/input)

Question: “GATGATTGTTCTCCCAGCTGATGAATTATTGTATTCGAGTAAACAAATTTTCCTAATCTTTCTGTTCAAGCGCCATCTAC” was tested. Which binding signal did it give?
Answer: 1.99 RPM ratio (pull-down/input)

Question: For “GATGATTGTTCTCCCAGCTGATGAATTAAATTAATCGAGTAAACAAATTTTCCTAATCTTTCTGTTCAAGCGCCATCTAC”, which binding signal is on record?
Answer: 1.01 RPM ratio (pull-down/input)

Question: For “GATGATTGTTCTCCCAGCTGATGAATTTCTATTGTCGAGTAAACAAATTTTCCTAATCTTTCTGTTCAAGCGCCATCTAC”, which binding signal is on record?
Answer: 1.91 RPM ratio (pull-down/input)

Question: With “GATGATTGTTCTCCCAGCTGATGAATTACTACTATCGAGTAAACAAATTTTCCTAATCTTTCTGTTCAAGCGCCATCTAC” as the sequence, how does the binding signal read?
Answer: 1.24 RPM ratio (pull-down/input)

Question: For “GATGATTGTTCTCCCAGCTGATGAATTTGTTTTGTCGAGTAAACAAATTTTCCTAATCTTTCTGTTCAAGCGCCATCTAC”, which binding signal is on record?
Answer: 2.33 RPM ratio (pull-down/input)

Question: Which binding signal does the source give for “GATGATTGTTCTCCCAGCTGATGAATTATTAACATCGAGTAAACAAATTTTCCTAATCTTTCTGTTCAAGCGCCATCTAC” here?
Answer: 1.32 RPM ratio (pull-down/input)

Question: How did the binding signal turn out when “GATGATTGTTCTCCCAGCTGATGAATTTTTCGGATCGAGTAAACAAATTTTCCTAATCTTTCTGTTCAAGCGCCATCTAC” was run?
Answer: 0.904 RPM ratio (pull-down/input)

Question: Which binding signal does the source give for “GATGATTGTTCTCCCAGCTGATGAATTCGCCGATTCGAGTAAACAAATTTTCCTAATCTTTCTGTTCAAGCGCCATCTAC” here?
Answer: 0.86 RPM ratio (pull-down/input)

Question: “GATGATTGTTCTCCCAGCTGATGAATTTTGTACATCGAGTAAACAAATTTTCCTAATCTTTCTGTTCAAGCGCCATCTAC” was tested. Which binding signal did it give?
Answer: 1.22 RPM ratio (pull-down/input)

Question: “GATGATTGTTCTCCCAGCTGATGAATTCGACCGATCGAGTAAACAAATTTTCCTAATCTTTCTGTTCAAGCGCCATCTAC” was tested. Which binding signal did it give?
Answer: 0.823 RPM ratio (pull-down/input)

Question: “GATGATTGTTCTCCCAGCTGATGAATTGATGCCATCGAGTAAACAAATTTTCCTAATCTTTCTGTTCAAGCGCCATCTAC” was tested. Which binding signal did it give?
Answer: 1.39 RPM ratio (pull-down/input)

Question: How did the binding signal turn out when “GATGATTGTTCTCCCAGCTGATGAATTGCAAAGCTCGAGTAAACAAATTTTCCTAATCTTTCTGTTCAAGCGCCATCTAC” was run?
Answer: 1.09 RPM ratio (pull-down/input)

Question: Which binding signal does the source give for “GATGATTGTTCTCCCAGCTGATGAATTCTATTACTCGAGTAAACAAATTTTCCTAATCTTTCTGTTCAAGCGCCATCTAC” here?
Answer: 0.895 RPM ratio (pull-down/input)

Source: article PMC12820563, “FoxP3 forms a head-to-head dimer in vivo and stabilizes its multimerization on adjacent microsatellites”
